{
  "source": "PubChem BioAssay AID493208",
  "about": "(National Center for Advancing Translational Sciences (NCATS), 2011)",
  "note": "Screen size: about 44,000 compounds; about 340 (0.77%) were called active. Another 5% or so got no clear call; they are omitted. Calls follow the shape of the dose curve; as a rule, active = well fitted inhibition curve with a large enough effect; inconclusive = small, poorly fitted or top-dose-only effect; inactive = flat fitted curve, though single readings scatter. The list comes from a sample in which actives are over-represented; it also holds similar structures and randomly drawn compounds. Where a call stands in place of a potency, no number is given. Potency is read from the fitted curve at half-maximal effect.",
  "data": [
    {"assay": "Acumen qHTS Assay for Inhibitors of the mTORC1 Signaling Pathway in MEF (Tsc2-/-, p53-/-) Cells: Sytravon; also: nearly all actives have a fitted effect of over 50% in size", "conditions": "phospho-rpS6 immunofluorescence/PI, 24 h; series mostly up to 38.3 µM", "excerpt": "NIH Molecular Libraries Probe Production Centers Network [MLPCN] NIH Chemical Genomics Center [NCGC] MLPCN Grant: NS059428-01 Assay Submitter (PI): Blenis, John; Hoffman, Greg; Harvard University NCGC Assay Overview: The mammalian target of rapamycin (mTOR) is an intracellular serine/threonine kinase Aberrant regulation of mTOR signaling plays a causative role in a number of human diseases, including cancer, benign tumors such as lymphangioleiomyomatosis (LAM) and Tuberous Sclerosis Complex (TSC), and metabolic diseases such as diabetes and obesity. This project aims to identify inhibitors of ribosomal protein S6 (rpS6) phosphorylation. The phosphorylation of rpS6 is a key event downstream of mTOR activation. The assay uses a phospho-specific antibody of phospho-rpS6 to detect inhibitors of mTOR activation. Mutations in the Tsc1 and Tsc2 genes are the underlying genetic lesions responsible for TSC, causing constitutive activation of the mTORC1 pathway and leading to profound effects on cell metabolism. Aberrant metabolism in cancer has recently received significant attention as a target to develop therapeutic agents in the treatment of cancer.1 As Tsc2-/- cells have lost the ability to respond to energy and growth factor deprivation, these cells are unable to properly down regulate cellular biosynthetic processes in response to metabolic stress, and are thus extremely sensitive to glucose deprivation-induced death.2 A central goal of this project is to explore the unique cell survival and metabolic properties of cells with Tsc1 or Tsc2 by screening for compounds that selectively target the Tsc2-/- MEFs by screening both Tsc2-/- and WT MEF cell lines. We hope to better understand these aspects of TSC physiology in order to exploit them for therapeutic benefit.\nNCGC Acumen Assay Protocol Summary: For quantitative high throughput analysis of mTORC1 signaling, we developed a cell-based assay for immuno-fluorescence based detection of rpS6 phosphorylation on the Acumen Explorer that will be used a platform for the primary small molecule screen. Mouse embryonic fibroblasts (MEFs) are cultured in 1536-well plates using DMEM + 10% FBS. Twenty-four hrs after plating, test compounds (solubilized in DMSO) are delivered and incubated with the cells for 24 hrs at 37 degree Celsius. Following the incubation, media with compound is aspirated and the cells are fixed in 4% paraformaldehyde (PFA) containing PBS + 0.2% TX-100. Next, PFA is aspirated, cells are washed two times with PBS plus 0.2% TX-100 and the cells are blocked for 1 hr at room temperature (blocking buffer: LiCOR Blocking Buffer plus 0.2% TX-100). […] Cells are washed two times with PBS plus 0.2% TX-100, and stained with 10 uM propidium iodide (PI) for 20-25 minutes for cell number measurement (1:500 dilution of Hoescht staining is also added for IN Cell imaging). The plates are scanned on the Acumen Explorer laser scanning instrument (TTP Labtech) using the 488nm laser for simultaneous excitation of the Alexa-488 and PI. […] The normalized phospho-S6 staining is calculated as the ratio of the integrated Alexa 488 intensity divided by the integrated PI intensity for the single concentration rapamycin control (7.5 nM) and DMSO columns. […] Inhibition of the pathway is defined based on the normalized phospho-S6 intensity in rapamycin treated cells. Active cells are defined as those with a normalized phospho-S6 staining above this threshold, and each treatment is reported as the % positive cells in the well, where thresholds are defined by selecting wells with the highest and lowest signal and differentiating between the % non-active and % active populations. In addition to the pathway specific phospho-S6 endpoint, the number of PI stained cells from the Acumen is recorded as a measure of cell viability. The primary screen was performed with a MEF cell line in a defined genetic background, Tsc2-/-, p53-/- cell line stably transfected with an empty vector control (Tsc2-/- MEF).", "values": [
      {"smiles": "CCc1cccc(NC(=O)Cn2nc(CC)n3c(cc4cc(C)ccc43)c2=O)c1", "Potency": "inactive"},
      {"smiles": "CCc1ccc(CNCc2c(C(=O)O)n(Cc3ccc(F)cc3Cl)c3cc(OC)ccc23)cc1", "Potency": "inactive"},
      {"smiles": "O=C(CCSCc1ccccc1F)N1CCN(c2ccc(Cl)cc2)CC1", "Potency": "inactive"},
      {"smiles": "Cc1ccc(OCC(=O)Nc2ccc(OCc3cc(=O)n4c(C)csc4n3)cc2)cc1C", "Potency": "inactive"},
      {"smiles": "CCOc1cc(-c2nnc(SCC(=O)NC3CCCC3)nc2-c2ccc(OC)c(OCC)c2)ccc1OC", "Potency": "inactive"},
      {"smiles": "Cc1ccc(C(=O)CC2(O)C(=O)N(CCc3ccccc3)c3ccc(Br)cc32)cc1", "note": "(stereo unspecified)", "Potency": "inactive"},
      {"smiles": "CCOc1ccc(CCNC(=O)Cn2nc(CC)n3c(cc4sc(CC)cc43)c2=O)cc1OCC", "Potency": "inactive"},
      {"smiles": "COc1ccc2c(Sc3ccc(C)cc3)c(C(=O)NC(C)c3ccccc3)[nH]c2c1", "note": "(stereo unspecified)", "Potency": "inactive"},
      {"smiles": "CCOc1ccc(Nc2c(S(=O)(=O)c3ccccc3)cnc3ccccc23)cc1", "Potency": "inactive"},
      {"smiles": "COc1cc2nc(SCC(=O)Nc3ccccc3F)n3nc(-c4ccccc4)nc3c2cc1OC", "Potency": "inactive"},
      {"smiles": "CN(C)CCCn1c(-c2ccc(Cl)cc2)csc1=Nc1ccccc1", "Potency": "inactive"},
      {"smiles": "Cc1cc(NC(=O)c2cccc(Cl)c2)ccc1-c1cc2ccccc2oc1=O", "Potency": "inactive"},
      {"smiles": "COc1ccc(Cl)cc1NC(=O)CSc1nc(-c2cccs2)cc(C(F)(F)F)n1", "Potency": "inactive"},
      {"smiles": "CCOc1ccc(CNCc2c(C(=O)O)c(C)n(Cc3cccc(OC)c3)c2C)cc1OC", "Potency": "inactive"},
      {"smiles": "COc1ccc(Br)cc1CNC(=O)c1cc(=O)[nH]c2ccc(S(=O)(=O)N3CCCC3)cc12", "Potency": "inactive"},
      {"smiles": "COc1ccc(C)cc1NC(=O)COCc1cc(-c2cccs2)on1", "Potency": "inactive"},
      {"smiles": "Cc1nc2ccccn2c(=O)c1NC(=O)c1c(F)cccc1F", "Potency": "inactive"},
      {"smiles": "Cc1cc(C)c2oc(-c3cccc(NC(=O)c4cccc(F)c4)c3C)nc2c1", "Potency": "inactive"},
      {"smiles": "COc1ccc(-c2noc(CSc3nc4ccc(C)cc4[nH]3)n2)cc1", "Potency": "inactive"},
      {"smiles": "COc1ccccc1NC(=O)c1sc2nc(C)c(C(=O)Nc3ccc(Cl)cc3)c(-c3ccc(Br)cc3)c2c1N", "Potency": "inactive"},
      {"smiles": "CCOc1ccc(C(=O)/C=C/c2cn(CC(O)CN3CCCCCC3)c3ccccc23)cc1", "note": "(stereo unspecified)", "Potency": "14.7 µM (active)"},
      {"smiles": "CCN(CC)c1cc(NC2CCCCC2)c2c3c(onc13)-c1ccccc1C2=O", "Potency": "inactive"},
      {"smiles": "COc1ccc(-n2c(SCC(N)=O)nc3c(oc4ccccc43)c2=O)cc1", "Potency": "inactive"},
      {"smiles": "COc1ccc(CNC(=O)c2cc3cccc(OC)c3oc2=O)cc1", "Potency": "inactive"},
      {"smiles": "CCc1ccc(CNC(=O)C2CCN(c3nn4cc(-c5ccc(F)cc5)nc4s3)CC2)cc1", "Potency": "inactive"},
      {"smiles": "CCCCOc1ccc(Cn2c(=O)oc3ccc(C)cc32)cc1OC", "Potency": "inactive"},
      {"smiles": "Cc1cccc(CCNC(=O)c2ccc3c(c2)nc2n3CCC(C)C2)c1", "note": "(stereo unspecified)", "Potency": "inactive"},
      {"smiles": "CCOc1ccccc1NC(=O)CSc1ncc(S(=O)(=O)c2ccc(C(C)(C)C)cc2)c(=O)[nH]1", "Potency": "inactive"},
      {"smiles": "COc1ccc(N(CC(=O)NCCc2ccc(Cl)cc2)S(=O)(=O)c2c(C)nn(C)c2C)cc1", "Potency": "inactive"},
      {"smiles": "COc1ccc(C(F)(F)F)cc1NC(=O)c1sc2nc(-c3cccs3)ccc2c1N", "Potency": "18.5 µM (active)"},
      {"smiles": "CCOc1ccc(N(Cc2ccccc2)C(=O)c2nc(S(C)(=O)=O)ncc2Cl)cc1", "Potency": "0.736 µM (active)"},
      {"smiles": "CCOc1cc(C2C(C(=O)Nc3ccc(OC)cc3)=C(C)Nc3nc(SC)nn32)ccc1O", "note": "(stereo unspecified)", "Potency": "inactive"},
      {"smiles": "COc1ccc(-c2nnc(SCC(=O)Nc3ccccc3C)o2)cc1OC", "Potency": "inactive"},
      {"smiles": "CCc1ccc(C(=O)CC2(O)C(=O)N(CCc3ccccc3)c3ccc(Br)cc32)cc1", "note": "(stereo unspecified)", "Potency": "inactive"},
      {"smiles": "Cc1nc2c(c(C)nn2-c2ccccc2)c(C)c1CCC(=O)NCCc1ccc(Cl)cc1", "Potency": "inactive"},
      {"smiles": "CCc1cccc(NC(=O)c2cnc(N3CCOCC3)c3ccccc23)c1", "Potency": "inactive"},
      {"smiles": "COc1ccccc1NC(=O)CSC1=Nc2ccccc2C2=NC(CC(=O)NCc3cccs3)C(=O)N12", "note": "(stereo unspecified)", "Potency": "inactive"},
      {"smiles": "Cc1ccc(Cn2c(CNC(=O)Cc3cccc(C)c3)nc3cccnc32)cc1", "Potency": "inactive"},
      {"smiles": "COc1cc(Nc2nc(-c3ccc(OC)c(OC)c3)nc3ccccc23)cc(OC)c1", "Potency": "16.5 µM (active)"},
      {"smiles": "COCCNC(=O)CSc1nc(-c2ccccc2)[nH]c1-c1ccc(C)cc1", "Potency": "inactive"},
      {"smiles": "CCOc1ccccc1C(=O)NCC(c1ccc(N(C)C)cc1)N1CCCC1", "note": "(stereo unspecified)", "Potency": "inactive"},
      {"smiles": "Cc1cccc(N2CCN(C3=C(c4ccccc4)C(=O)c4ccccc43)CC2)c1C", "Potency": "inactive"},
      {"smiles": "CCOc1ccc(-n2c(C)nc3c(cnn3-c3ccc(C)cc3)c2=O)cc1", "Potency": "inactive"},
      {"smiles": "COc1cccc(C(=O)Nc2nnc(S(=O)(=O)N3CCOCC3)s2)c1", "Potency": "inactive"},
      {"smiles": "COC(=O)c1ccccc1NC(=O)Cn1c(=O)cc(C)c2c(C)nn(-c3cccc(Cl)c3C)c21", "Potency": "inactive"},
      {"smiles": "CCCCN(C)S(=O)(=O)c1ccc(C(=O)Nc2sc3c(c2C(N)=O)CC(C)(C)NC3(C)C)cc1", "Potency": "inactive"},
      {"smiles": "O=C(NCCCO)C(=O)Nc1c2c(nn1-c1ccccc1)CSC2", "Potency": "inactive"},
      {"smiles": "COc1cc(NC(=O)Cn2nc(-c3ccc(C)c(C)c3)ccc2=O)cc(OC)c1", "Potency": "inactive"},
      {"smiles": "Cc1cccc(N2CCN(C(=O)c3ccc4c(c3)CCN4S(=O)(=O)c3ccccc3)CC2)c1C", "Potency": "inactive"},
      {"smiles": "Cc1ccc(Cl)cc1NC(=O)CCC(=O)N1CC(C)Sc2ccccc21", "note": "(stereo unspecified)", "Potency": "inactive"},
      {"smiles": "CC(C)CCN(C(=O)Nc1ccc(Cl)c(Cl)c1)C(C)c1cccs1", "note": "(stereo unspecified)", "Potency": "inactive"},
      {"smiles": "COc1ccccc1NC(=O)c1cc(S(=O)(=O)NCCc2ccccc2)ccc1F", "Potency": "inactive"},
      {"smiles": "COc1ccc(Cc2nc3ccc(C(=O)NCc4ccc(OC)cc4OC)cc3o2)cc1", "Potency": "inactive"},
      {"smiles": "O=C(NCc1ccccc1)c1cc(-c2cccc(Cl)c2)on1", "Potency": "inactive"},
      {"smiles": "Cc1ccc(C)c(NC(=O)Cn2ccn(-c3ccc(F)cc3)c(=O)c2=O)c1", "Potency": "inactive"},
      {"smiles": "O=C(Cn1c(=O)n(-c2ccc(F)cc2)c(=O)c2sc3ccccc3c21)NC1CCCC1", "Potency": "inactive"},
      {"smiles": "COc1ccc(CNc2nc(-c3ccc(Cl)cc3)nn2C(=O)c2ccccc2)cc1", "Potency": "inactive"},
      {"smiles": "Cc1nn2c(=O)cc(COC(=O)c3ccccc3NC(=O)COc3ccccc3C)nc2s1", "Potency": "inactive"},
      {"smiles": "CCOc1ccc(N(CC)C(=O)c2cc3c(=O)oc4ccccc4c3s2)cc1", "Potency": "inactive"},
      {"smiles": "CCOc1ccccc1NC(=O)C1=C(C)Nc2ncnn2C1c1ccc(NC(C)=O)cc1", "note": "(stereo unspecified)", "Potency": "inactive"},
      {"smiles": "COc1cc(OC)c(NC(=O)N2CC3CCCN3c3ccccc32)cc1Cl", "note": "(stereo unspecified)", "Potency": "inactive"}
    ]}
  ]
}
